From PubChem
An excerpt weighted towards active compounds, which were near 7.4% of everything screened.
SNCA expr inh: Primary qHTS assay for inhibitors of alpha-synuclein gene (SNCA) expression; HEK-293 SNCA-luciferase knock-in, luminescence, 24 h; Potency, µM (doses to about 57.2 µM), without a hit: at the highest dose activity change, negative = inhibition, hits mostly inhibitors; 140,000 tested, 0.17% active;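 further: plate controls were DMSO cells for no effect and cell-free wells for full effect; nearly all actives have a fitted effect of over 45% in size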
SNCA viab count: GF-AFC viability counterscreen for inhibitors of alpha-synuclein gene (SNCA) expression | 150,000 tested, 0.12% active | Potency, µM (titrated, usually from 57.1 µM), for inactives: top-dose activity change, negative = cytotoxicity, hits mostly cytotoxic | AID 1671193, 2021 | HEK-293-SNCA-luc viability, GF-AFC fluorescence, 24 h;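 further: 0% = DMSO-treated cells and -100% = medium-only wells without cells; nearly all actives have a fitted effect of over 30% in size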
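HEK-293-SNCA-luc cells (1500/well) plated 24 h, then exposed 24 h to a dilution series; GF-AFC added 30 min at 37C, fluorescence 405/540 nm; normalised to medium-only and DMSO wells, Hill fit.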
3T3 cytotox: Cytotoxic Profiling in NIH 3T3 Cell Line of Diverse Libraries Using Quantitative High-Throughput Screening; AID 1345082, 2018; 94,000 tested, 4.3% active; NIH 3T3 viability, CellTiter-Glo ATP luminescence, 48-72 h; Potency, µM (doses to about 96.7 µM), inactives show at the highest dose activity change, negative = cytotoxicity, actives largely listed as inhibitors; further: nearly all actives have a fitted effect of over 55% in size
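Viability of NIH 3T3 cells after 48 or 72 hr compound treatment at 37 °C was assessed by CellTiter-Glo, with luminescence imaged following a 10 min room-temperature step.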
HEK cytotox: Cytotoxic Profiling in HEK 293 Cell Line of Diverse Libraries Using Quantitative High-Throughput Screening. 94,000 tested, 6.6% active. HEK 293 viability, ATP luminescence (CellTiter-Glo), 48-72 h. Potency, µM (titrated, usually from 115 µM), inactives show at the highest dose activity change, negative = cytotoxicity, actives largely listed as inhibitors. AID 1345083, 2018; further: nearly all actives have a fitted effect of over 60% in size
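ATP-coupled CellTiter-Glo luminescence served as viability read-out, recorded 10 min after reagent addition at room temperature. HEK 293 cells, 250 cells/well, had been incubated with pintool-transferred compound for 48 or 72 hr at 37 degree Celsius.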
FLuc inh: Firefly luciferase inhibition profiling of diverse chemical library using quantitative high-throughput screening; Potency, µM (titrated, usually from 115 µM), most hits filed as inhibitors; 76,000 tested, 2.5% active; Luciferin 4-monooxygenase (Photinus pyralis), P08659; purified P. pyralis luciferase, luminescence, biochemical; further: nearly all actives have a fitted effect of over 65% in size
Target sequence (P08659 whole entry, looked up): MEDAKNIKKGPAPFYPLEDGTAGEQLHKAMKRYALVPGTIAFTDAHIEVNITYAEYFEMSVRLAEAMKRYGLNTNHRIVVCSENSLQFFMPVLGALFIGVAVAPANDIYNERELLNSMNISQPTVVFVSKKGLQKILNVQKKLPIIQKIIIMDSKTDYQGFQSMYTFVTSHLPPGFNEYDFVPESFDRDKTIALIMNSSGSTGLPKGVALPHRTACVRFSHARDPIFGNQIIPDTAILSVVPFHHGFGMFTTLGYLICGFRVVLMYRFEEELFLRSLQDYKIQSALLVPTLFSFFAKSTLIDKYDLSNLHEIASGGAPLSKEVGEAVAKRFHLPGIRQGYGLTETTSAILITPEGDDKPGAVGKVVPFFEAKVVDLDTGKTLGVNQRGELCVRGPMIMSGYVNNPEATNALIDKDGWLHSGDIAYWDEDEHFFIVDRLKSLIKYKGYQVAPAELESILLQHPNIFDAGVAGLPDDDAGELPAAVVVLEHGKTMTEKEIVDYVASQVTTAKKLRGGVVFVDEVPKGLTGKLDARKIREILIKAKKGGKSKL
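Biochemical qHTS: compound (6-point titration) added to 10uM D-luciferin plus 10uM ATP in Tris acetate pH 7.5 buffer with Mg, Tween-20 and BSA, then purified enzyme at 10nM; light output imaged.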
hNpr1 antagonist: Natriuretic polypeptide receptor (hNpr1) antagonism - Primary qHTS | Atrial natriuretic peptide receptor 1 (Homo sapiens), P16066 | HEK293 hNpr1 GloSensor cGMP, ANP-stimulated luminescence | Potency, µM (series often up to 46.3 µM), without a hit: at the top dose activity change, negative = inhibition, usual class: inhibitors | 76,000 tested, 1.6% active | AID 1347048, 2019; calls by dose curve; further: nearly all actives have a fitted effect of over 60% in size
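HEK293 cells stably expressing human Npr1 and cGMP GloSensor pGS-40F, loaded 2 h with 2% GloSensor reagent, given compound 30 min at room temperature. Luminescence read before and 20 min after 0.1 nM hNppA.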
* marks the source's active call; other numbers are inactive results; i = inactive; ? = inconclusive; nt = no result shown; ! = not confirmed by another sample; [ ] = dose if it differs, or a comment. Unless noted, the call rests on the fitted dose curve; in most records, active means well fitted curve in the direction sought with a large enough effect; inconclusive means small, poorly fitted or top-dose-only effect, or another doubt; inactive means no such curve, though single readings can be large; an effect the other way counts as inactive or inconclusive. Unless noted, on the % scale 0 is the no-effect control and ±100 the full control effect; potency means the concentration at half of the fitted maximal effect.

SMILES | SNCA expr inh | SNCA viab count | 3T3 cytotox | HEK cytotox | FLuc inh | hNpr1 antagonist
Cc1ccc(-c2cc(-c3cccnc3)c3cncn3c2)cn1 | 8%[87.6 µM] | -8%[87.6 µM] | 40µM* | ? | i | -14%[70.6 µM]
Cc1nnc(-c2cc(-c3cccc(F)c3)ccn2)n1Cc1ccccc1 | 25%[87.6 µM] | -16%[87.6 µM] | ? | 89µM* | i | 1%[70.6 µM]
O=C(c1ccncc1)N1CCC2(CC1)CC(N(Cc1ccc(F)cc1)C1CC1)CCO2 (stereo not given) | 5% | -8% | -16% | ? | i | ?
CCOCC(=O)N1CCCCCCNC(=O)[C@@H]2C[C@@H](c3nc(-c4cccnc4)no3)C[C@@H]21 | -1% | -18% | -2% | 4% | i | -5%
O=C1c2cnc(-c3cccc(O)c3)nc2OCCN1c1cccc(C(F)(F)F)c1 | -17%[87.6 µM] | -26%[87.6 µM] | ? | ? | i | -23%[70.6 µM]
Cc1nc(CN2Cc3nc(OCc4ccc(F)cc4)ccc3OCC2=O)cs1 | ? | -11%[87.6 µM] | ? | 71µM* | i | ?
CC(C)(C)C(=O)NCCNC(=O)c1cccc(-c2ccsc2)c1 | 35%[87.6 µM] | 11%[12.5 µM] | ? | ? | nt | nt
O=C(Nc1cccc(F)c1)N1CCc2c(c3ccccc3n2CC2CC2)C1 | 8% | ? | 25µM* | 45µM* | i | -16%
CC(=O)N1CCC(N2CC[C@H](c3nc4ncccc4[nH]3)C2)CC1 | 20%[87.6 µM] | 9%[87.6 µM] | 3%[174 µM] | -2%[172 µM] | i | -1%[70.6 µM]
O=[S+]([O-])(c1cccc(C(F)(F)F)c1)N1CCCN(c2ccnc3ccnn23)CC1 | 0% | 10% | ? | 45µM* | nt | nt
COc1cccc(CN2Cc3nc(-c4cc(Cl)ccc4OC)ccc3OCC2=O)c1 | -22%[87.6 µM] | -2%[87.6 µM] | ? | 100µM* | i | -1%[70.6 µM]
c1ccc(C(CCNc2ncncn2)c2ccco2)cc1 (stereo not given) | 3% | -5% | ? | ? | i | 3%
CC(C)NC(=O)c1cc(-c2ccccc2F)cc2c1OCCN2Cc1cccnc1 | ? | ? | 79µM* | 89µM* | i | -26%[70.6 µM]
COc1ncccc1-c1cc(-c2ccncc2)c2cncn2c1 | 1%[87.6 µM] | 11%[87.6 µM] | 28µM* | ? | i | 2%[70.6 µM]
Clc1cc(NCC2CCCCCC2)n2nccc2n1 | 5%[87.6 µM] | ? | 32µM* | ? | i | -28%[70.6 µM]
CN1C[C@@H](NC(=O)c2ccc(F)cc2)C[C@H]1c1nc(-c2ccc(OC(F)(F)F)cc2)no1 | 5% | 2% | ? | ? | i | -2%
COc1ccc(NC(=O)N[C@@H]2C=C[C@@H](c3c(C)nn(CCC#N)c3C)C2)cc1 | 6%[87.6 µM] | -12%[87.6 µM] | ? | ? | i | -13%[70.6 µM]
Cc1ccc(CN2C[C@H]3CN(Cc4ccc(OC(F)(F)F)cc4)CCN3C2=O)cc1 | -8%[87.6 µM] | -4%[87.6 µM] | 50µM* | 71µM* | i | ?
O[C@@H]1C[C@@H](c2nc(-c3ccc(OC(F)(F)F)cc3)no2)N(Cc2ncc[nH]2)C1 | 101%[87.6 µM] | 12%[87.6 µM] | -29%[174 µM] | ? | ? | -22%[70.6 µM]
COCCNC(=O)C1CCCCN1Cc1ccc(-c2ccccc2OC)cc1 (stereo not given) | nt | nt | ? | 45µM*! | nt | nt
CC1=C(C(=O)OC(C)C)C(c2ccc([N+](=O)[O-])cc2)N2C(CC(=O)N3CCOCC3)=CSC2=N1 (stereo not given) | -9% | -27% | -18% | ? | i | -30%
COc1ccc2cc(C3CN(Cc4cc5n(n4)CCNC5)CCO3)ccc2c1 (stereo not given) | 125% | 4% | ? | ? | i | -21%
CC(C)C(=O)N1CCc2[nH]nc(C(=O)NCCCc3ccccc3)c2C1 | -8% | -2% | ? | ? | i | 0%
CC(=O)N1CCN(c2nccc(Nc3ccccc3F)n2)CC1 | 13%[87.6 µM] | -8%[12.5 µM] | -26%[138 µM] | ? | nt | nt
COC[C@@H]1[C@H](C(=O)N2CCN(Cc3ccccc3)CC2)CCC(=O)N1C | -16% | -4% | -10% | 3% | i | -2%
SMILES | SNCA expr inh | SNCA viab count | 3T3 cytotox | HEK cytotox | FLuc inh | hNpr1 antagonist
O=C(Cc1ccccn1)NC1CCN(c2nccc(Nc3ccccc3F)n2)CC1 | ? | 5%[12.5 µM] | ? | -22% | nt | nt
O=C(NCc1ccncc1)[C@@H]1C[C@@H](c2ccc(F)cc2)N([S+](=O)([O-])c2cccnc2)C1 | 28%[87.6 µM] | 4%[87.6 µM] | ? | -22%[172 µM] | i | -6%[70.6 µM]
O=C(C1CCCC1)N1CCC(n2c(=O)[nH]c3ccccc32)CC1 | -12%[87.6 µM] | -11%[87.6 µM] | -8%[138 µM] | -26%[172 µM] | nt | nt
Cn1c2c(c3cc(F)ccc31)CN(C(=O)Nc1ccc(F)c(Cl)c1)CC2 | ? | ? | 13µM* | 32µM* | ? | ?
O=C1CCCCC(CNC(=O)c2ccc3ccccc3n2)N1 (stereo not given) | 1% | 5% | -13% | -4% | i | -3%
c1ccc(-c2nnc3n2CCN(Cc2ccc4ccccc4c2)C3)cc1 | -21% | -12% | ? | ? | nt | nt
COc1ccccc1Nc1ccnc(N2CCN(C(=O)Cc3cccc(Cl)c3)CC2)n1 | ? | ? | ? | 45µM* | nt | nt
COc1cccc(N2CCN(C(=O)c3ccc4c(c3)N(C)C3CCCCCN3C4=O)CC2)c1 (stereo not given) | 4% | -14%[12.5 µM] | -27% | 50µM* | i | 1%
CCOC(=O)c1ccc(NC(=O)N2Cc3[nH]cnc3C[C@H]2c2nc(C(C)C)no2)cc1 | 7%[87.6 µM] | -2%[87.6 µM] | 100µM* | ? | i | 1%[70.6 µM]
CC(C)NS(=O)(=O)c1ccc2c(c1)nc(-c1cc(C(C)(C)C)[nH]n1)n2C(C)C | -6% | -6% | ? | 45µM* | i | -1%
COc1ccc(F)cc1-c1ccc(CN2CCC(N[S+](=O)([O-])c3c(C)noc3C)C2)cc1 (stereo not given) | nt | nt | ? | 45µM* | nt | nt
COc1ccc(CN2CCC3(CC(c4ccc(OC)cc4)=NO3)C2)cc1 (stereo not given) | 8% | -13% | ? | ? | i | ?
CN1C(=O)CCC2(CNC(=O)c3ccsc3)CCC=C12 (stereo not given) | 7% | -6% | -11% | 2% | i | 4%
Cn1nc(C(=O)N2CCC[C@H](n3c(=O)n(CC4CC4)c4cccnc43)C2)c2ccccc21 | ? | ? | ? | 32µM* | nt | nt
